The values that follow come from PubChem BioAssay (NCI).

Compounds without any hit were thinned out: in the full panel of roughly 83,000, 20% have a hit.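 Assay: single dose, 48 h. Readout: percent growth (0 = no net growth; negative = cell death). Active: <10.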 A number with no mark means an inactive call. Calls of active or inactive are those of the source.

The subject of the first experiment is SN12C renal. The experiment in a line: NCI-60 one-dose screen, 48 h (100 = growth as untreated, 0 = no growth, -100 = all killed). Particulars: 10 µM unless noted.
Turning to `CC[C@H](C)[C@@H]1NC(=O)[C@H](Cc2ccc(O)cc2)N(C)C(=O)[C@H](Cc2ccccc2)NC(=O)CN(C)C(=O)[C@@H]2CCCN2C(=O)[C@@H](Cc2ccccc2)N(C)C(=O)[C@H](CC(C)C)NC1=O`, the growth was -13.7% (active).

As to `C#CC(=O)Nc1cccc(Nc2nc3c(c(NCc4ccccc4)n2)CCCC3)c1`, the growth is -30.7% (active).

In the case of `CCCCCOc1ccc(/C=N/Nc2cc(C)nc3ccc(Br)cc23)cc1`, the growth is -88.8% (active).

Consider `COc1ccc(OC)c(/C=C/[C@H]2O[C@@H](C)[C@H](O)[C@@H]2O)c1`, for which the growth is 106%.

For `COc1ccc(C(=O)c2cc(C)c(OC)c(C)c2)c(OC)c1O`, the growth is 28.8%.

As for `C=C1C(=O)O[C@H]2[C@H]1CC/C(CNC(=O)/C=C/c1ccc(Br)cc1)=C\CC[C@@]1(C)O[C@@H]21`, the growth was -66.5% (active).

With `O=C(c1ccccc1)N1N=C(c2ccc(-n3ccc(C(F)(F)F)n3)cc2)CC1c1ccc[nH]1` (configuration not stated), the growth is 98.1%.

With `CS(=O)(=O)Nc1cc(-c2ccc3ncnc(Nc4ccc5[nH]ncc5c4)c3c2)cnc1Cl`, the growth is 67.8%.

`Nc1ncc(C#Cc2cncc(NC(=O)c3cccc(C(F)(F)F)c3)c2)c2cccnc12`: the growth was 50.4%.

Turning to `CCOC(=O)Oc1c(OC)cc(C(=O)O[C@@H]2C[C@@H]3CN4CCc5c([nH]c6cc(OC)ccc56)[C@H]4C[C@@H]3[C@H](C(=O)OC)[C@H]2OC)cc1OC`, the growth is 60%.

On to `O=C1Nc2ccccc2/C1=C\c1cccc(/C=C2/C(=O)Nc3ccccc32)n1`, for which the growth was 8.35% (active).

Consider `NC(=O)CN1CCN(c2ccccc2Cl)CC1`, for which the growth was 109%.

As for `CSc1nnc2c(=O)n(C)c(=O)n(C)c2n1`, the growth was 96.1%.

Regarding `NC(=O)c1cccc(-c2ccccc2N2CCCCC2)c1`, the growth was 93.6%.

Turning to `COc1cnccc1-c1nc2ccc3[nH]ncc3c2c2c1CCCC2`, the growth is 62.4%.

On to `c1ccc(-c2nnc(Nc3ccc4c(c3)OCCO4)o2)c(NCc2ccncc2)c1`, for which the growth was 27.5%.

For `CNC(=O)Nc1ccc(-c2nc(N3CCOCC3)nc3c2cnn3C2CCOCC2)cc1`, the growth was 7.06% (active).

As to `O=C(N/N=C/c1ccc(O)c(O)c1)c1sc2ccccc2c1Cl`, the growth was 77.1%.

For `COc1cc(C2CC(c3cccc(Nc4ccncc4)c3)=NN2c2ccccc2)cc(OC)c1OC` (configuration not stated), the growth was 62.5%.

Regarding `Nc1ccccc1NC(=O)c1ccc(CN2CCC/C(=C\c3cccc(Cl)c3)C2=O)cc1`, the growth is 5.8% (active).

On to `C[C@H]1[C@H](C)CC[C@]2(CO)CC[C@]3(C)C(=CC[C@@H]4[C@@]5(C)CCCNC(C)(C)[C@@H]5CC[C@]43C)[C@H]12`, for which the growth was -1.54% (active).

For the molecule `O=c1[nH]nc(-c2ccc(Br)cc2)cc1Cc1ccc(O)cc1`, the growth was 90.5%.

`CC1(C)CC[C@]2(C(=O)NCC#CCN3CCOCC3)CC[C@]3(C)C(=CC[C@@H]4[C@@]5(C)Cc6c([nH]c7ccccc67)C(C)(C)[C@@H]5CC[C@]43C)[C@@H]2C1`: the growth is 94.4%.

Turning to `COc1ccc(C(=O)/C=C/c2cn(Cc3ccc(Cl)cc3)c3ccccc23)cc1`, the growth was 69.4%.

As to `COC(=O)CCCCCCCCC1(C)C=CC(C(C)O)=CC1` (configuration not stated), the growth was 103%.

Turning to `COc1ccc(-c2nn(Cc3ccccc3)c3c2-c2oncc2CC3)cc1OC`, the growth is 85.8%.

As for `COc1ccc(CNC(=O)COc2ccc(/C=N/Nc3nc4ccccc4s3)cc2)cc1`, the growth is 30.8%.

The subject of another experiment is UO-31 renal. The experiment is described as above. The note with it: 10 µM unless noted.
With `N#Cc1c(NC(=O)c2cccc(Br)c2)sc2c1CCCC2`, the growth was 82.3%.

`Clc1ccc(C2CC(c3cccc(Nc4ccncc4)c3)=NN2c2ccccc2)cc1` (configuration not stated): the growth is 63.2%.

For the molecule `CC(=O)O[C@]1(C(C)=O)CC[C@H]2[C@@H]3C=C(Cl)C4=CC(=O)CC[C@]4(C)[C@H]3CC[C@@]21C`, the growth was 93.8%.

Consider `O=C(OC(OC(=O)c1cc(Cl)cc(Cl)c1)c1cccc2ccccc12)c1ccccc1` (configuration not stated), for which the growth was 75.6%.

For the molecule `CCC(C)C(N)C(=O)NNc1n[nH]c(=S)n1N` (configuration not stated), the growth is 85.3%.

For the molecule `CC[C@H](C)[C@@H]1NC(=O)[C@H](Cc2ccc(O)cc2)N(C)C(=O)[C@H](Cc2ccccc2)NC(=O)CN(C)C(=O)[C@@H]2CCCN2C(=O)[C@@H](Cc2ccccc2)N(C)C(=O)[C@H](CC(C)C)NC1=O`, the growth is 44.4%.

As to `CCCCCOc1ccc(/C=N/Nc2cc(C)nc3ccc(Br)cc23)cc1`, the growth was -94.1% (active).

Consider `COc1ccc(OC)c(/C=C/[C@H]2O[C@@H](C)[C@H](O)[C@@H]2O)c1`, for which the growth is 91.5%.

Regarding `COc1ccc(C(=O)c2cc(C)c(OC)c(C)c2)c(OC)c1O`, the growth was 36.6%.

For the molecule `C=C1C(=O)O[C@H]2[C@H]1CC/C(CNC(=O)/C=C/c1ccc(Br)cc1)=C\CC[C@@]1(C)O[C@@H]21`, the growth was -98.2% (active).

As to `O=C(c1ccccc1)N1N=C(c2ccc(-n3ccc(C(F)(F)F)n3)cc2)CC1c1ccc[nH]1` (configuration not stated), the growth is 77.8%.

For the molecule `Nc1ncc(C#Cc2cncc(NC(=O)c3cccc(C(F)(F)F)c3)c2)c2cccnc12`, the growth is 33.7%.

Consider `CCOC(=O)Oc1c(OC)cc(C(=O)O[C@@H]2C[C@@H]3CN4CCc5c([nH]c6cc(OC)ccc56)[C@H]4C[C@@H]3[C@H](C(=O)OC)[C@H]2OC)cc1OC`, for which the growth was 80.2%.

As for `O=C1Nc2ccccc2/C1=C\c1cccc(/C=C2/C(=O)Nc3ccccc32)n1`, the growth was -82.5% (active).

On to `NC(=O)CN1CCN(c2ccccc2Cl)CC1`, for which the growth is 82.7%.

On to `Nc1ccccc1NC(=O)c1ccc(CN2CCC/C(=C\c3cccc(Cl)c3)C2=O)cc1`, for which the growth was 22.6%.

Turning to `C[C@H]1[C@H](C)CC[C@]2(CO)CC[C@]3(C)C(=CC[C@@H]4[C@@]5(C)CCCNC(C)(C)[C@@H]5CC[C@]43C)[C@H]12`, the growth is 12.5%.

Turning to `O=c1[nH]nc(-c2ccc(Br)cc2)cc1Cc1ccc(O)cc1`, the growth was 77.3%.

Take `COc1ccc(C(=O)/C=C/c2cn(Cc3ccc(Cl)cc3)c3ccccc23)cc1`: the growth was 53.7%.

As to `COC(=O)CCCCCCCCC1(C)C=CC(C(C)O)=CC1` (configuration not stated), the growth is 100%.
